Assay outcomes (PubChem BioAssay)
Rows were chosen to be rich in hits. Some 2.2% of all compounds tested hit in one or more screens of this group.
PvdQ inh = blocks Pseudomonas aeruginosa PvdQ acylase activity; inhibition, % at 10 µM; purified PvdQ acylase, fluorescence plate reader; 340,000 compounds, 0.063% hits; AID 488965; in the data active = inhibition above about 30%, passing the limit was not always enough; inconclusive = no clear call, values can overlap the other calls;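 note: 0% = vehicle neutral wells and 100% = reference inhibitor wells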
PGC1a acetyl inh = lowers PGC1a acetylation signal in U2OS cells; AID 651687; AlphaScreen anti-acetyl-lysine; with virally co-expressed GCN5 acetyltransferase; inhibition, % at 15.6 µM; 350,000 compounds, 0.17% hits;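 active = every replicate shows inhibition of at least 40%; inconclusive = mean inhibition at least 40% but some replicate below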;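 note: 0% = neutral control wells and 100% = positive control wells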
C2C12 statin = suppressors of simvastatin-induced myotoxicity in C2C12 myotubes; ATP luminescence, 48 h; scaled: DMSO 0, geranylgeraniol control 100; rescue of ATP level, % at 7.49 µM; 330,000 compounds, 0.78% hits;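 active = mean ATP rescue above about 67%, or every replicate alone reaching that limit, limit read from the data, passing the limit was not always enough; inconclusive = no clear call, values can overlap the other calls; inactive = mean under the limit and some replicate under it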;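 note: myotubes were challenged with 10 µM simvastatin during compound exposure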
DENV2 CPE = DENV2-induced cell death inhibition; DENV2-infected cells, cytopathic effect rescue, plate reader; CPE inhibition, % at 9.99 µM; 350,000 compounds, 1.7% hits; AID 651640; in the data active = CPE inhibition above about 20%, passing the limit was not always enough; inconclusive = no clear call, values can overlap the other calls; tested in BHK-21 cells;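 note: 0% = median of neutral control wells and 100% = median of positive control wells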
miR-122 sensor = inhibitors of miR-122 in Huh7 cells | Huh7 miR-122 Renilla luciferase sensor, 48 h; neutral wells = 0, positive control = 100 | activation (reporter increase), % at 12.5 µM | 340,000 compounds, 0.3% hits | AID 602342;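 active = mean replicate activation score at least 90 and every replicate individually at or above 90; inconclusive = only one of the two criteria met; inactive = neither criterion met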;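 note: higher luciferase means less miR-122 activity so hits act as miR-122 inhibitors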
The depositor's hits bear a star; ? = inconclusive; / = not tested or not shown; [ ] = another dose, or the depositor's remark.

SMILES	PvdQ inh	PGC1a acetyl inh	C2C12 statin	DENV2 CPE	miR-122 sensor
CCN1CCN(C(=O)C2CCN(Cc3nc(-c4cccc(Cl)c4)oc3C)CC2)CC1	-14.5	-2.5	-14.0	9.1	-8.2
COC(=O)C[C@H]1c2cc(F)ccc2S(=O)(=O)N1Cc1ccccc1OC	-9.9	/	-2.9	15.5	/
Nc1nc2ccccc2n1Cc1ccc(Cl)c(Cl)c1	-12.4	/	-1.8	33.4*	/
CCN(CC(=O)NCc1ccc(Cl)cc1)C(=O)CSc1cc(C)ccc1C	-13.6	4.5	6.6	12.0	/
CO[C@@H]1CN(C)C(=O)c2ccc(NC(C)=O)cc2OC[C@H](C)N(C(=O)c2ccccn2)C[C@@H]1C	/	-8.5	-3.9	-6.9	-4.4[16.7 µM]
CC1(C)CC(=O)C2=C(C1)Nc1ccccc1NC2c1ccc(F)c(F)c1 (stereo not given)	-12.9	-9.3	8.0	22.7*	1.9
COc1ccc(NC(=O)Cn2ccc(C(F)(F)F)n2)cc1S(=O)(=O)N1CCOCC1	-6.1	-9.0	100.8*	-4.4	-1.9
CC1(C)Cc2c(C#N)c(N)n(-c3ccccc3)c(=O)c2CO1	-1.9	9.0	81.5*	/	-13.5
O=C1C=CCCN1S(=O)(=O)/C=C/c1ccccc1	/	58.7*	/	0.1	/
O=C(O)CC(NC(=O)OCc1ccccc1)c1ccccc1 (stereo not given)	-10.9	9.2	93.3*	/	1.2
CC(=O)/C(C#N)=C1\NC(=O)C(Cc2ccc(C)c(Cl)c2)S1 (stereo not given)	1.9	-15.0	/	87.0*	-2.8
CC(C)CC#Cc1ccc2c(c1)O[C@H](CN(C)Cc1cccc(F)c1)[C@H](C)CN([C@H](C)CO)S2(=O)=O	/	16.2	/	-3.2	17.5[16.7 µM]
CCNC(=O)Nc1ccc2c(c1)C(=O)N(C)[C@@H]1CC[C@H](CC(=O)NCc3ccc(F)cc3)O[C@H]1CO2	/	-0.3	0.0	54.8*	-5.0[16.7 µM]
COc1ccc(Cn2nnnc2CN(Cc2cc3ccc(C)cc3[nH]c2=O)C2CCCC2)cc1	-6.7	42.1*	0.1	/	-7.8
O=C(COc1ccc2ccccc2c1)NNC(=O)Cc1ccccc1	-15.0	-0.4	-8.5	-5.2	-1.2
C[C@H]1CN([C@@H](C)CO)C(=O)c2cc(NC(=O)CCCCCC(=O)Nc3ccccc3N)ccc2O[C@H]1CN(C)S(=O)(=O)c1cn(C)cn1	/	1.4	30.7	-5.3	-2.4[16.7 µM]
Cc1c(C)c2ccc(OC(C)C(=O)NC3CC(C)(C)NC(C)(C)C3)cc2oc1=O (stereo not given)	-18.6	10.8	-2.3	-4.0	2.1
CC(=O)N/C(=C\c1ccccc1)C(=O)OCC(=O)c1ccccc1	-10.6	/	-5.2	-1.4	-1.9
C[C@@H]1CCCCO[C@H](CN(C)C(=O)C2CCCCC2)[C@@H](C)CN([C@@H](C)CO)C(=O)c2cc(NC(=O)c3ccncc3)ccc2O1	/	-14.6	14.1	-3.9	-5.8[16.7 µM]
CN(C)C(=O)c1cccc(-c2ccccc2[C@@H]2[C@@H](C#N)N(C(=O)C3CC3)[C@@H]2CO)c1	/	2.1	/	45.6*	/
COCCOC(=O)N1C(=O)[C@@]2(c3cc(C#CCCO)ccc31)[C@H](C(N)=O)[C@H]1C(=O)O[C@H](c3ccccc3)[C@H](c3ccccc3)N1[C@@H]2c1ccc(OCCO)cc1	/	4.1	/	1.1	/
CN1C2CCC1/C(=C\c1ccccc1)C(=O)/C2=C\c1ccccc1	-12.1	21.6	67.2*	/	-4.2
COC(=O)C[C@H]1CC[C@H]2[C@H](COc3ccc(NC(=O)c4cscn4)cc3C(=O)N2C)O1	/	0.4	8.9	2.9	-42.5[16.7 µM]
CN(C)CC(=O)Nc1ccc2c(c1)[C@H]1C[C@H](CC(=O)NCc3ccccc3F)O[C@H](CO)[C@H]1O2	/	-4.0	-1.8	-4.7	-0.6[16.7 µM]
O=C(N[C@H](C(=O)N1CCC[C@H]1C(=O)NCCc1ccccc1Cl)C1CCCCC1)c1ccccc1	/	/	/	0.9	/
SMILES	PvdQ inh	PGC1a acetyl inh	C2C12 statin	DENV2 CPE	miR-122 sensor
CC(C)(C)N1CC23C=CC(C[C@@H]2C1=O)O3 (stereo not given in full)	-9.8	-1.6	-5.4	-13.0	-4.1
C[C@@H]1CCCCO[C@@H](CN(C)C(=O)c2ccccc2)[C@H](C)CN([C@H](C)CO)C(=O)c2cc(NC(=O)CCC(F)(F)F)ccc2O1	/	2.9	/	3.5	-5.8[16.7 µM]
COc1cccc(NC(=O)N(C)C[C@@H]2Oc3cc(C#Cc4ccc(F)cc4)ccc3S(=O)(=O)N([C@@H](C)CO)C[C@H]2C)c1	/	-20.6	-102.3	-0.7	7.0[16.7 µM]
CCC(=O)Nc1ccc2c(c1)OC[C@@H](C)N(C(=O)Nc1ccccc1F)C[C@@H](C)[C@H](OC)CN(C)C2=O	/	3.4	-2.0	22.2*	/
COc1ccc(CN2[C@@H](CO)[C@@H]3c4ccccc4N(C(=O)c4ccccc4)C[C@@H]32)cc1	/	-16.4	28.6	19.9	10.0[16.7 µM]
CO[C@@H]1CN(C)C(=O)c2cc(NC(=O)C3CC3)ccc2OC[C@@H](C)N(C(=O)Nc2ccc(C(F)(F)F)cc2)C[C@H]1C	/	-7.2	-12.8	-5.6	/
COCC(=O)Nc1ccc2c(c1)OC[C@H](C)NC[C@@H](C)[C@@H](OC)CN(C)C2=O	/	/	6.9	24.1*	0.6[16.7 µM]
O=C(COc1ccc2c(-c3ccccc3)cc(=O)oc2c1)NC1CCS(=O)(=O)C1 (stereo not given)	-4.6	-2.8	4.6	143.0*	-5.1
O=C(c1ccccc1Br)N1CCN(Cc2ccc3c(c2)OCO3)CC1	-5.2	20.1	-3.7	50.3*	1.4
Cc1ccccc1NC(=O)/C(=C/c1cccs1)NC(=O)c1ccco1	5.6	/	/	26.8*	/
Cc1c(N2C(=O)CSC2c2ccccc2)c(=O)n(-c2ccccc2)n1C (stereo not given)	-21.1	21.6	/	11.3	/
CN(C)C(=O)C[C@@H]1CC[C@@H]2[C@H](COc3ccc(NC(=O)C4CCCCC4)cc3C(=O)N2C)O1	/	0.0	-23.5	27.9*	1.1[16.7 µM]
CCOC(=O)C1CCN(C(=O)COC(=O)c2nc3nc(C)cc(C)n3n2)CC1	-1.4	0.4	0.7	4.5	-3.0
C#CNC(=O)C1(CC=C)CCNCC1	-15.5	4.3	100.3*	-4.8	-5.4
O=C(CN1CCOCC1)NCC[C@@H]1CC[C@H](NC(=O)c2ccc3c(c2)OCO3)[C@H](CO)O1	/	7.1	-4.3	-12.2	/
Cc1cc(C)c(NC(=O)Cn2nnc(C(=O)NCc3ccc4c(c3)OCO4)c2N)c(C)c1	-5.1	-7.6	92.0*	/	1.6
O=C(NNC(=O)c1ccncc1)Nc1ccc(N=Nc2ccccc2)cc1	-1.0	-5.4	100.1*	-7.7	1.6
Cn1c2c(c(=O)n(C)c1=O)CN(Cc1ccc3c(c1)OCO3)CN2	0.6	-0.4	112.5*	/	-6.0
CCC(=O)N1CCCCN2[C@@H](CO)[C@@H](c3ccc(C#Cc4cccnc4)cc3)[C@@H]2C1	/	-4.7	-2.0	22.6*	-4.1[16.7 µM]
C[C@@H]1CCCCO[C@@H](CN(C)Cc2ccc(Cl)c(Cl)c2)[C@@H](C)CN([C@@H](C)CO)C(=O)c2cc(NS(=O)(=O)c3ccccc3)ccc2O1	/	1.6	/	22.5*	-5.0[16.7 µM]
O=S(=O)(Nc1ccc2ccccc2c1)c1ccccc1	4.8	/	12.9	/	169.7*
